High-throughput results from PubChem.
GLS inhibitor = inhibitors of human glutaminase (GLS); O94925; GLS enzymatic activity, qHTS titration; Potency, µM (titrated, usually from 45.5 µM), inactives show top-dose activity change, negative = inhibition, actives largely listed as inhibitors; hit rate 0.21% among 410,000; note: % is set by controls: 0 for no effect and ±100 for the full control effect
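hKGA; 45 mM KH2PO4 pH 8.2 + 0.02% Tween-20; cpd via pin tool; 1 mM Gln soln; GluOx/HRP/Amplex Red; RT 30 min; fluor. t0 & final.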
USP2a inh = inhibitors of human ubiquitin-specific protease USP2a; Potency, µM (top dose mostly 38.3 µM), without a hit: top-dose activity change, negative = inhibition, most hits filed as inhibitors; USP2 core, Ub-CHOP2 coupled fluorogenic reporter, 485/531; hit rate 0.01% among 330,000;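 note: plate controls were DMSO wells for no effect and full inhibition by NEM control for full effect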
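USP2 core (10nM final) preincubated 30min RT with compound in 20mM Tris-HCl pH 8.0, 2mM CaCl2, 2mM beta-mercaptoethanol, 0.05% CHAPS; 25nM Ub-CHOP2 plus 25nM reporter substrate added, fluorescence (Ex485/Em531) read after 60min.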
Tb PFK inh-1 = inhibitors of T. brucei phosphofructokinase; O15648; T. brucei PFK, ADP-Glo luminescence; Potency, µM (highest dose often 57.5 µM), without a hit: at the highest dose activity, negative = inhibition, usual class: inhibitors; hit rate 0.17% among 330,000;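 note: 0% = uninhibited 1x PFK enzyme wells and -100% = no-enzyme wells; nearly all actives have a fitted effect of over 60% in size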
Target sequence (O15648 whole entry, looked up): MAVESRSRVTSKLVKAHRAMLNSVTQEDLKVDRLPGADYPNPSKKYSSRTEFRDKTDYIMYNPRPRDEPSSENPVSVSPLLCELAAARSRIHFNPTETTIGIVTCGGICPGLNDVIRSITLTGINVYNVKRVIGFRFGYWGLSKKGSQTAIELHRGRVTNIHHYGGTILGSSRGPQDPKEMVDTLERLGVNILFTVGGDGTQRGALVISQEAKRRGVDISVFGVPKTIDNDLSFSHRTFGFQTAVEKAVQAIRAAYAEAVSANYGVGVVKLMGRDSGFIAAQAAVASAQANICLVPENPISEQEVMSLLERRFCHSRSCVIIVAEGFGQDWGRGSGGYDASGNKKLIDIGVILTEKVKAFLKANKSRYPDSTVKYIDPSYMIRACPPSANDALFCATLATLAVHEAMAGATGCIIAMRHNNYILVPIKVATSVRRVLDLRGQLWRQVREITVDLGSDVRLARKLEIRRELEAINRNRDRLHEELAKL
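Luminescent ADP detection (ADP-Glo, two-step: ATP depletion then ADP-to-ATP conversion for luciferase) reported PFK activity after 45 min room-temperature reaction of 1.25 nM enzyme with 0.5 mM F6P and 0.1 mM ATP at pH 8.0.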
GCN5L2 inh = blocks human GCN5L2 histone acetyltransferase. GCN5L2 HAT assay, ThioGlo1 CoA-SH fluorescence. hit rate 0.21% among 390,000. Potency, µM (titrated, usually from 58.9 µM), without a hit: top-dose activity change, negative = inhibition, hits mostly inhibitors; note: % is set by controls: 0 for no effect and ±100 for the full control effect
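ThioGlo1-coupled HAT assay: 20nM GCN5L2, 70uM acetyl-CoA, 75uM H3(1-25) peptide, pH 7.5. Fluorescence read at 340/540nm at start and after 20 min at room temperature.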
Tb PGK inh = blocks T. brucei phosphoglycerate kinase; hit rate 0.043% among 380,000; Potency, µM (doses to about 57.5 µM), inactives show at the top dose activity change, negative = inhibition, usual class: inhibitors; PGK/GAPDH coupled, Kinase-Glo luminescence, 60 min; P07378; note: % is set by controls: 0 for no effect and ±100 for the full control effect; nearly all actives have a fitted effect of over 60% in size
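Luminescent ATP detection (Kinase-Glo Plus) follows a 60-minute room-temperature incubation, with wells lacking PGK as controls. Buffer: 100 mM TEA (pH 7.6), 5 mM MgCl2, 0.01% Tween-20. Coupling enzyme GAPDH (100 nM final) supplies unstable 1,3-BPG in-well.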
TbPFK ATP = inhibits T. brucei PFK measured by ATP depletion; hit rate 47% among 1,100; Tb PFK enzyme, ATP depletion, Kinase-Glo Plus luminescence; AID 504636; Potency, µM (series often up to 57.5 µM), without a hit: top-dose inhibition; shares compounds with Tb PFK inh-1; calls by dose curve; note: nearly all actives have a fitted effect of over 60% in size
Tb PFK inh-2 = T. brucei PFK enzyme inhibition, hit validation. hit rate 41% among 1,100. purified T. brucei PFK, ADP-Glo luminescence, 45 min. Potency, µM (titrated, usually from 57.5 µM), without a hit: at the top dose activity change, negative = inhibition, usual class: inhibitors. shares compounds with Tb PFK inh-1;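 note: plate controls were full PFK enzyme control for no effect and no enzyme control for full effect; nearly all actives have a fitted effect of over 60% in size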
The depositor's hits bear a star; i = inactive; ? = inconclusive; nt = not tested or not shown; [ ] = dose if it differs, or a comment. Hits are enriched below; roughly 0.52% of the tested compounds scored in any of these assays. Unless noted, calls come from the whole dose curve; as a rule, active = well fitted curve in the direction sought with a large enough effect; inconclusive = small, poorly fitted or top-dose-only effect, or another doubt; inactive = no such curve, though single readings can be large; an effect the other way counts as inactive or inconclusive. Potency is the fitted concentration of half-maximal effect.

SMILES | GLS inhibitor | USP2a inh | Tb PFK inh-1 | GCN5L2 inh | Tb PGK inh | TbPFK ATP | Tb PFK inh-2
O=C(NNC(=O)c1cc2cc3ccccc3nc2s1)c1ccc(F)cc1 | -16% | -5% | ? | -17% | ? | ? | ?
O=C(NN=Cc1ccc(N(CCCl)CCCl)cc1Cl)c1cccnc1 | -5% | nt | nt | nt | i | nt | nt
Fc1ccc(NC(=S)Nc2ccc(F)c(Cl)c2)cc1Cl | -5% | 1% | ? | 3% | -7% | ? | -30%
O=C(Cc1ccc(Cl)c(Cl)c1)Nc1cccc(S(=O)(=O)N2CCOCC2)c1 | 5% | -3% | 21µM* | -2% | i | 9.5µM* | 17µM*
Cc1c(C(=O)N2CCC3(CC2)OCCO3)oc2ccc(S(=O)(=O)N3CCOCC3)cc12 | 1% | -1% | -1% | -1% | 4% | nt | nt
CCOc1cccc(N2C(=O)/C(=C/c3ccco3)C(=O)NC2=S)c1 | ? | 4% | ? | ? | ? | ? | ?
NCCc1ccc(S(N)(=O)=O)cc1 | 5% | -1% | -2% | 2% | i | nt | nt
O=c1cc(-c2ccc(O)c(O)c2)oc2cc(O[C@@H]3O[C@H](CO)[C@@H](O)[C@H](O)[C@H]3O)cc(O)c12 | -10% | 5% | ? | -11% | -5% | ? | ?
Clc1ccc2[nH]c3c(c2c1)CCNC3 | 5% | 2% | ? | -5% | 3% | nt | nt
COc1ccc(CNC(=O)N2CCN(c3cccc(Cl)c3)CC2)cc1OC | -1% | 0% | 27µM* | -13% | 5% | 12µM* | 24µM*
NC(=O)c1cccn1Cc1cccc(Cl)c1 | 6% | -4% | ? | -2% | -7% | ? | ?
O=[N+]([O-])c1ccc(CNc2ccc(F)cc2)s1 | 3% | 1% | 17µM* | -17% | -3% | 7.6µM* | 9.5µM*
CN[C@@H]1C[C@H](c2ccc(Cl)c(Cl)c2)c2ccccc21 | nt | nt | nt | -10% | nt | nt | nt
Cc1[nH]nc2c1C(c1cc(Br)cs1)C(C#N)=C(N)O2 (configuration not stated) | 1% | 1% | ? | -9% | i | ? | ?
c1cc2cc(c1)C[n+]1ccc(c3ccccc31)NCc1ccc(cc1)CNc1cc[n+](c3ccccc13)C2 | nt | nt | nt | 12% | nt | nt | nt
O=C(Cc1ccc(Cl)cc1)Nc1ccc(S(=O)(=O)N2CCOCC2)cc1 | -10% | -1% | 21µM* | -8% | 3% | 9.5µM* | 27µM*
CCCCn1c(NC(=O)c2ccco2)c(C(=O)OCC)c2nc3ccccc3nc21 | -8% | 0% | 3% | -11% | -3% | nt | nt
CC(=O)OCC1=C(C(=O)O)N2C(=O)[C@@H](NC(=O)CCC[C@@H](N)C(=O)O)[C@H]2SC1 | nt | nt | nt | 8% | nt | nt | nt
S=c1[nH]nc(-c2cccnc2)n1/N=C/C=C/c1ccco1 | -26% | -1% | 30µM* | ? | 5% | 6µM* | ?
O=C(OCc1ccc(Cl)c(Cl)c1)c1ccccn1 | -6% | 4% | ? | 0% | -3% | nt | nt
CCOc1ccccc1NC(=O)COc1coc(CN2CCc3ccccc32)cc1=O | 22% | -6% | ? | -19% | -3% | 13% | -21%
COc1ccc(CNC(=O)/C=C\c2ccc3[nH]cc(CCN(C)C)c3c2)cc1 | nt | nt | nt | -17% | nt | nt | nt
C[C@@H](N)Cn1ccc2cc(F)c(Cl)cc21 | nt | nt | nt | -12% | nt | nt | nt
CCN(CC)C(=O)[C@@H]1C=C2c3cccc4[nH]cc(c34)C[C@H]2N(C)C1 | 42% | nt | nt | nt | nt | nt | nt
Cc1cc(C)c2c(=O)n(CC(=O)N3CCC(N4CCCCC4)CC3)sc2n1 | 1% | 1% | 2.4µM* | 32µM* | -7% | ? | 3µM*
SMILES | GLS inhibitor | USP2a inh | Tb PFK inh-1 | GCN5L2 inh | Tb PGK inh | TbPFK ATP | Tb PFK inh-2
Cc1c(N)nc([C@@H](CC(N)=O)NC[C@H](N)C(N)=O)nc1C(=O)N[C@H](C(=O)N[C@H](C)[C@H](O)[C@H](C)C(=O)N[C@@H](C(=O)NCCc1nc(-c2nc(C(=O)NCCC[S+](C)C)cs2)cs1)[C@H](C)O)[C@H](O[C@@H]1O[C@@H](CO)[C@@H](O)[C@H](O)[C@@H]1O[C@H]1O[C@H](CO)[C@H](O)[C@H](OC(N)=O)[C@@H]1O)c1cnc[nH]1 | 2% | nt | nt | nt | nt | nt | nt
CCCCCCC(=O)O[C@H]1CC[C@H]2[C@@H]3CCC4CC(=O)C=C(C)[C@]4(C)[C@H]3CC[C@]12C (some centres not stated) | 0% | nt | nt | 1% | nt | nt | nt
CN(C)CCc1c[nH]c2cccc(O)c12 | 1%[99.4 µM] | nt | nt | nt | nt | nt | nt
CCC1(c2ccccc2)C(=O)NC(=O)N(C(=O)c2ccccc2)C1=O (configuration not stated) | 23% | nt | nt | -2% | nt | nt | nt
CN1CCc2nc3sc(C(=O)C45CC6CC(CC(C6)C4)C5)c(N)c3cc2C1 | -1% | -4% | ? | 6% | -1% | -34% | ?
NC(=S)N=Nc1ccc(NN=C(N)N)cc1 | 45% | 0% | ? | ? | -7% | 6.7µM* | 13µM*
O=S(=O)(Nc1ccc(Cl)cc1)c1ccc(N2CCOCC2)c(NC(=S)NCCN2CCOCC2)c1 | -17% | -4% | ? | -17% | -1% | 7.6µM* | 13µM*
C[N+]1(C)[C@@H]2CC(OC(=O)[C@@H](CO)c3ccccc3)C[C@@H]1[C@H]1O[C@H]12 (some centres not stated) | -16% | nt | nt | 14% | nt | nt | nt
O=[N+]([O-])c1ccc(CNc2ccc(Cl)cc2)s1 | 6% | 3% | 27µM* | 3% | -5% | 12µM* | 27µM*
O=C(Nc1cccc(-c2nnn(CC(=O)N3CCc4ccccc4C3)n2)c1)C1CCC1 | 25% | -3% | 24µM* | -10% | -5% | 13µM* | ?
CSC(=NC#N)N1CCN(c2cccc(Cl)c2)CC1 | 6% | -3% | 17µM* | -5% | -1% | 21µM* | 11µM*
O=C(Cc1ccc(Cl)cc1)Nc1ccc(S(=O)(=O)Nc2ncccn2)cc1 | -5% | 4% | 21µM* | 4% | -11% | 11µM* | 19µM*
Oc1ccc(C2C[C@H]3CC[C@@H]2C3)cc1O (some centres not stated) | ? | 5% | ? | -4% | 3% | 12µM* | 13µM*
CCOc1ccc(NC(=O)CCS(=O)(=O)c2ccc(Br)cc2)cc1 | ? | 1% | 15µM* | ? | ? | 2.7µM* | 4.8µM*
Cc1ccc(C(=O)Nc2ccc(Cl)cc2C(=O)c2ccccc2)cc1 | -4% | nt | nt | nt | -8% | nt | nt
CC1=C[C@H]2[C@]3(O)C(C=C(CO)C[C@]2(O)C1=O)[C@@H]1C(C)(C)[C@]1(O)[C@H](O)[C@H]3C (some centres not stated) | nt | nt | nt | -6% | nt | nt | nt
